Assay results published in PubChem BioAssay (NCI).
“And” between values parts separate entries of the source, which are not always exact repeats. Equal values may be shown once. This is part of a sample that, as a whole, favours compounds with a hit. Of some 79,000 tested, about 15% had one in any assay. Unmarked numbers belong to inactive results. The source made the active and inactive calls. Rule as the data show it: active = growth inhibition above about 70%; inactive = the rest.

experiment: NCI Yeast Anticancer Drug Screen. Data for the mec2-1 strain (AID 157); conditions: S. cerevisiae mec2-1 strain, stronger effect = higher value; at 50.0 µM unless noted
Procedure: Growth inhibition of yeast strains with defined genetic alterations is measured as a screen for potential anti-cancer activity. Selected strains with alterations in DNA damage repair or cell cycle control were exposed to compounds and growth inhibition was measured relative to vehicle treated controls. The strain used in this assay is mec2-1

Structure (SMILES) | growth inhibition
S=C(S)Nc1cccc2ccccc12 | -13.9% and -10.2%
Nc1nc2cc(F)ccc2o1 | -26.1%
N#CCCCCCOCCOCCOCCOCCOCCCCCC#N | 12.9%
Cc1ccc(N2CCC(O)C2)cc1 (stereo not given) | -8.5%
CCC(C(N)=O)c1ccccc1 (stereo not given) | -5.65%
O=c1c2c3c(sc2nc2n1N=C(c1ccc(Cl)cc1)CS2)CCCC3 | 6.05%
O=C(CCl)Oc1ccc(C(=O)O)cc1 | -3.55%
Fc1ccc2c(c1)SC1Oc3ccccc3-c3c1c-2nn3-c1ccccc1 (stereo not given) | -7.45%
CCCCCCCCCCCCCCCC[N+](C)(C)CC#N | 99.3% (active)
O=c1nc2c(c(-c3ccc(F)cc3)[nH]1)COC/C2=C\c1ccc(F)cc1 | 11.3%
CN(C)c1ccc(/C=C2\C(=O)/C(=C\c3ccc(N(C)C)cc3)c3ccccc32)cc1 | -4.25%
CC1COC(C)(C)P(=O)(c2ccccc2)C1 (stereo not given) | -9%
O=C(O)[C@H](Cc1ccccc1)N1C(=O)N[C@@H](Cc2ccccc2)C1=O | -1.7%
COc1ccc(C(OC(=O)Oc2ccccc2)c2ccccc2)cc1 (stereo not given) | 6.55%
N#Cc1c(C(F)(F)F)cc(-c2cccs2)nc1SC(C(=O)Nc1cc(C(F)(F)F)cc(C(F)(F)F)c1)c1ccccc1 (stereo not given) | -13.8%
CC(=O)Nc1ccc(NC(=O)NCCCCCCNC(=O)Nc2ccc(NC(C)=O)cc2)cc1 | 2.7%
O=c1oc(-c2ccc([N+](=O)[O-])cc2Cl)nc2ccccc12 | 23.4%
Cc1ccc(-c2nc3ccc(Cl)cc3[nH]2)cc1 | 9.1%
N#C/C(=C1/c2cc([N+](=O)[O-])ccc2-c2c1cc([N+](=O)[O-])cc2[N+](=O)[O-])N1CCCCC1 | -5.3%
FC(F)(F)c1cc(NC(=S)SCc2ccc3c(c2)OCO3)ccc1Cl | 63.9%

Structure (SMILES) | growth inhibition
CCN(CC)c1c(C)c(-c2ccccc2)n[n+]([O-])c1-c1ccccc1 | 24.1%
O=c1[nH]c(=O)n(C2CC(O)C(CO)O2)cc1OCCCc1ccccc1 (stereo not given) | 0.75%
Cc1ccc(S(=O)(=O)C2CC(=O)N(c3ccc(F)c(Cl)c3)C2=O)cc1 (stereo not given) | 4.55%
OCC[P+](c1ccccc1)(c1ccccc1)c1ccccc1 | 12.1%
CCCCCCC(=O)C/C(=N/NC(N)=S)C(=O)NC1C2CC3CC(C2)CC1C3 (stereo not given) | -19.2%
Cc1cc(Cl)ccc1OCC(=O)NCCO | 19.9%
CCc1cccc(CC)c1NC(=O)OCCN(CC)CC | -16.9%
COc1nc(NC2OC(CO)C(O)C(O)C2O)c(I)c(=O)[nH]1 (stereo not given) | -3.4%
O=C(CSS(=O)(=O)O)Nc1ccccc1 | -0.65%
CCOC(=O)C(=O)Nc1c(C)cccc1C(C)(C)C | -30.4%
COc1cccc(C(c2ccccc2)C(CC(=O)O)CC(=O)O)c1 (stereo not given) | 8.6%
O=c1oc2ccccc2cc1O | -4.5%
N/N=C1/CCN2CCCc3cccc1c32 | 2.75%
Cc1ccccc1NC(=O)C(=O)CC(=O)c1sc(-n2nc(-c3ccccc3)cc2-c2ccccc2)nc1C | -4.3%
N#Cc1c(-c2ccc(Cl)cc2)c(-c2ccc(Cl)cc2)nn(CCOC(=O)CCC(=O)OCCn2nc(-c3ccc(Cl)cc3)c(-c3ccc(Cl)cc3)c(C#N)c2=O)c1=O | 8.95%
CC12C(=C(C#N)C(=N)N1c1ccc(Cl)c(Cl)c1)C=C(O)CC2SCCS(=O)(=O)O (stereo not given) | 1.4%
COc1ccc(C(=[N+]=[N-])c2ccc(OC)cc2)cc1 | -6.85%
C=C(C)C(C(=O)OCC)C(=O)OCC | -2.75%
COc1ccccc1CN1CCCN(Cc2ccccc2OC)C1c1ccc(N(C)C)cc1 | 32.6%
CC(C)N(Cc1ccccc1)S(=O)(=O)c1n[nH]c(C(C)(C)C)n1 | -27.1%
